Bioassay records as filed in PubChem BioAssay.
KB-V1 MDR tox: KB-V1 MDR subline cytotoxicity | AID 1347076 | Potency, µM (doses to about 46.1 µM), usual class: cytotoxic | 400,000 compounds, 3.4% hits | KB-V1 MDR cells viability, CellTiter-Glo, 72 h; also: nearly all actives have a fitted effect of over 60% in size
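Compound-treated KB-V1 multidrug-resistant cells, 72 h, 37 degrees C; viability by CellTiter-Glo. Fitted qHTS curves give the values.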
HT1080-NT tox: kills 2HG-producing HT-1080-NT fibrosarcoma cells; 360,000 compounds, 1.6% hits; HT-1080-NT fibrosarcoma viability, CellTiter-Glo ATP luminescence, 48 h; Potency, µM (doses to about 46.1 µM), for inactives: at the highest dose activity, negative = less viability, actives largely listed as cytotoxic; AID 686970;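 also: NT is the 2HG producing partner of a matched IDH1 knockdown line; 0% = DMSO-treated cells and -100% = media-only wells without cells; nearly all actives have a fitted effect of over 55% in size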
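750 cells/well, RPMI + 5% FBS; 2 h settle, compound pin-transfer, 48 h at 37 degrees C. CellTiter-Glo 10 min RT, luminescence. Normalized to DMSO and media-only wells.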
HT1080 IDH1KD tx: HT-1080 IDH1 knockdown cell toxicity (counter line) | HT-1080 IDH1 knockdown viability, ATP luminescence, 48 h | Potency, µM (highest dose often 46.1 µM), without a hit: top-dose activity, negative = toxicity, usual class: cytotoxic | 360,000 compounds, 2% hits | AID 686971;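 also: 0% = DMSO wells and -100% = cell-free medium wells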
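Luminescent ATP read-out (CellTiter-Glo, 10 min at room temperature) after 48 h compound exposure at 37 °C gave viability of IDH1-knockdown HT-1080 cells. Activity was normalised to DMSO and cell-free wells, then fitted as concentration-response curves.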
KB-3-1 cytotox: KB-3-1 parental cell cytotoxicity; KB-3-1 viability, CellTiter-Glo ATP luminescence, 72 h; Potency, µM (top dose mostly 46.1 µM), actives largely listed as cytotoxic; 400,000 compounds, 1.4% hits; also: nearly all actives have a fitted effect of over 60% in size
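Multi-concentration cytotoxicity screen in KB-3-1 cells grown in DMEM lacking phenol red with 10% FBS. After 72 h at 37 °C with compound, ATP-dependent luminescence was recorded.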
The depositor's hits bear a star; i = inactive; ? = inconclusive; · = no result given. A selection: hits, their analogues and other compounds. The true share with any hit is near 5.7%. Calls follow the shape of the dose curve; as a rule, active = well fitted curve in the direction sought with a large enough effect; inconclusive = small, poorly fitted or top-dose-only effect, or another doubt; inactive = no such curve, though single readings can be large; an effect the other way counts as inactive or inconclusive. Unless noted, % is scaled to controls: 0 for no effect and ±100 for the full control effect; potency is read from the fitted curve at half-maximal effect.

SMILES	KB-V1 MDR tox	HT1080-NT tox	HT1080 IDH1KD tx	KB-3-1 cytotox
Cc1ccccc1CS(=O)(=O)CCC(=O)NCCN1CCN(c2cccc(Cl)c2)CC1	10.3µM*	-1.0%	-2.9%	i
Cc1ccc(C(C)C)c(OCc2ccc(C(=O)N/N=C/c3ccc(C(=O)O)cc3)cc2)c1	?	0.0%	2.8%	i
CCOC(=O)Cc1nnc2c(Nc3ccc(Cl)cc3)nc3nonc3n12	?	?	9.2µM*	?
c1ccc(-c2nc(-c3ccccn3)no2)cc1	16.4µM*	12.6µM*	10µM*	9.2µM*
COc1ccccc1N1CCN(C(=O)C(NS(=O)(=O)c2cccs2)c2ccccc2)CC1 (stereo unspecified)	4.61µM*	12.3%	6.2%	i
O=C(Cc1ccccc1F)Nc1nc2ccccc2[nH]1	i	2.3%	-0.7%	i
O=C(c1ccncc1)N1CCN(c2ccc(F)cc2)CC1	i	14.3%	9.1%	i
COc1cc(OC)cc(C(=O)Nc2cc(NC(=O)c3ccco3)ccc2OC)c1	?	-12.3%	?	i
COc1cc(C(=O)NC(c2ccccc2)c2ccccc2)cc(Cl)c1OC	i	6.8%	6.8%	i
COc1ccc(Cn2c(CCC(=O)Nc3ccc(CC#N)cc3)nc3cccnc32)cc1	2.59µM*	?	?	i
COc1ccccc1N1CCN(C(=O)c2nc(SC)ncc2Cl)CC1	4.11µM*	·	·	4.11µM*
O=C(CNCc1ccccc1)Nc1ccc(Cl)cc1	?	8.2µM*	8.2µM*	10.3µM*
CC(C)c1ccc(OCC(=O)Nc2cc(-c3ccccc3)no2)cc1	?	·	·	i
CC(C)(C)c1ccc(C(=O)Nc2ccc(-c3nc4cc(Cl)ccc4o3)cc2)cc1	i	·	·	i
CC1CCN(C(=O)c2c(NC(=O)c3ccccc3F)sc3c2CCC(C(C)(C)C)C3)CC1 (stereo unspecified)	i	·	·	i
C(=C\c1ccccc1)/CSc1nnc(-c2cnccn2)n1Cc1ccco1	?	-16.2%	-16.8%	?
COc1cc(OC)cc(C(=O)NCC(=O)Nc2ccc(-c3ccccc3)cc2)c1	i	2.91µM*	5.8µM*	?
Cc1cc2c(cc3c(SCc4ccc(Cl)cc4)nncn32)o1	i	·	·	i
O=C(NN=C1CCCC1)c1[nH]c2ccc(Cl)cc2c1-c1ccccc1	?	?	11.6µM*	i
Cc1cc(C)n2nc(SCc3nnc(SCCCCl)o3)nc2n1	?	-3.0%	23.0%	i
CCOC(=O)C1CCN(Cc2cn3c(-c4ccc(OC)cc4)nnc3s2)CC1	i	·	·	i
O=C(CN1C(=O)CC(c2ccco2)Sc2ccccc21)Nc1ccc(OC(F)(F)F)cc1 (stereo unspecified)	i	·	·	i
c1ccc(CN2CCC3(CCCc4ccccc43)CC2)cc1	?	?	16.4µM*	i
COc1ccc(OC)c(/C=C2\SC(=S)N(Cc3cccnc3)C2=O)c1	14.6µM*	4.7%	16.7%	?
OC(c1cccc(Cl)c1)c1ncc(-c2ccc(Oc3ccccc3)cc2)[nH]1 (stereo unspecified)	i	?	?	i
SMILES	KB-V1 MDR tox	HT1080-NT tox	HT1080 IDH1KD tx	KB-3-1 cytotox
Cc1ccc(C)c(N2CCN(C(=O)c3c4c(nc5ccccc35)C(=O)N(C3CCCCC3)C4)CC2)c1	i	·	·	i
CCn1c(SCC(=O)N/N=C/C(C)=C/c2ccco2)nnc1-c1ccccc1	14.6µM*	8.3%	1.3%	i
O=c1c2cc(C(F)(F)F)ccc2sn1-c1ccccc1	20.6µM*	-16.3%	-5.3%	?
COc1cc(C(=O)n2nc(-c3ccco3)nc2NCc2ccc(Cl)cc2)cc(OC)c1OC	i	·	·	i
Cc1cccc(C(=O)Nc2ccc(NC(=O)c3cccc(C)c3)cc2)c1	i	1.5%	-3.3%	?
COc1ccc2cc3[n+](cc2c1O)CCc1cc2c(cc1-3)OCO2	i	18.7%	6.0%	i
Cc1cc(NC(=O)c2ccco2)ccc1NC(=O)c1ccco1	23.1µM*	?	-25.9%	?
Cc1ccc2c(=O)c(C(=O)c3ccccc3)cn(CC(=O)Nc3ccc4c(c3)OCCO4)c2n1	i	·	·	i
COc1cc2c(cc1OC)CN(CC(=O)Nc1ccc3c(c1)OC(F)(F)O3)CC2	13µM*	14.0%	10.2%	i
CCOc1ccccc1N(C(=O)c1snc(C(N)=O)c1N)C(C(=O)NC1CCCC1)c1ccco1 (stereo unspecified)	10.3µM*	-6.2%	-1.4%	i
